# The supplement of paper PMC8728848
# Shown is part of a subset that was picked to be rich in the strongest signals.
# B1: Epa3 (Candida glabrata), Q6VBI8_CANGB (protein)
# chain: MGSSHHHHHHSSGLVPRGSHMNDLGFSLFEKRELSSQNPFGYPIGCSPQDVAIIPGLTMELYSYPIVSGTPPNCYDASYVDPEYPRTGYLKRKMVGKSTGVTGNLNYKYSVEKACMVKYGNLPAGYNYNEPLTVSNFTMILYGYFKAQTTGLHTFFVNADDLLYINFGAGNAFDCCKREDSKTKLGEYVAYDIWHVDSSKNKVSLFLEKDLYYPIRMFFNNIGKDSSLDLSFSVNGATDQISDFSGYLYSVPDQPDTCPAHIGYDTTCR
# Columns and labels:
# Test in all cases: glycan array binding signal (z-score within array); higher = stronger binding
# Settings in all cases: glycan notation: IUPAC condensed, linker removed
# [1] = target: Fuc(a1-2)Gal(b1-4)GlcNAc(b1-3)Gal(b1-4)GlcNAc
# Summary of the method: (§1)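 From the Consortium for Functional Glycomics database, 3228 arrays were curated, keeping only those whose protein sequence was available. Binding is given as a within-array Z-score averaged across arrays sharing a protein sequence and across linkers. Negative Z-scores can be read as non-binding.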
# [2] = target: Fuc(a1-2)Gal(b1-4)GlcNAc(b1-3)Gal(b1-4)GlcNAc(b1-2)Man(a1-3)[Fuc(a1-2)Gal(b1-4)GlcNAc(b1-3)Gal(b1-4)GlcNAc(b1-2)Man(a1-6)]Man(b1-4)GlcNAc(b1-4)GlcNAc
# Summary of the method: as §1
# [3] = target: Fuc(a1-2)Gal(b1-4)[Fuc(a1-3)]GlcNAc
# Summary of the method: as §1
# [4] = target: Fuc(a1-2)Gal(b1-4)[Fuc(a1-3)]GlcNAc(b1-2)Man(a1-3)[Fuc(a1-2)Gal(b1-4)[Fuc(a1-3)]GlcNAc(b1-2)Man(a1-6)]Man(b1-4)GlcNAc(b1-4)[Fuc(a1-6)]GlcNAc
# Summary of the method: as §1
# [5] = target: Fuc(a1-2)Gal(b1-4)[Fuc(a1-3)]GlcNAc(b1-2)[Fuc(a1-2)Gal(b1-4)[Fuc(a1-3)]GlcNAc(b1-4)]Man(a1-3)[Fuc(a1-2)Gal(b1-4)[Fuc(a1-3)]GlcNAc(b1-2)Man(a1-6)]Man(b1-4)GlcNAc(b1-4)GlcNAc
# Summary of the method: as §1
# [6] = target: Fuc(a1-2)Gal(b1-4)[Fuc(a1-3)]GlcNAc(b1-3)GalNAc
# Summary of the method: as §1
# [7] = target: Fuc(a1-2)Gal(b1-4)[Fuc(a1-3)]GlcNAc(b1-3)[Neu5Ac(a2-6)Gal(b1-4)GlcNAc(b1-6)]Gal(b1-4)Glc
# Summary of the method: as §1
# [8] = target: Fuc(a1-2)Gal6S(b1-4)Glc6S
# Summary of the method: as §1
# [9] = target: Fuc(a1-2)[Gal(a1-3)]Gal(b1-4)GlcNAc(b1-2)Man(a1-3)[Fuc(a1-2)[Gal(a1-3)]Gal(b1-4)GlcNAc(b1-2)Man(a1-6)]Man(b1-4)GlcNAc(b1-4)GlcNAc
# Summary of the method: as §1
# [10] = target: Fuc(a1-2)[Gal(a1-3)]Gal(b1-4)[Fuc(a1-3)]GlcNAc(b1-3)GalNAc
# Summary of the method: as §1
# [11] = target: Fuc(a1-2)[GalNAc(a1-3)]Gal(b1-3)GlcNAc
# Summary of the method: as §1
# [12] = target: Fuc(a1-2)[GalNAc(a1-3)]Gal(b1-3)GlcNAc(b1-2)Man(a1-3)[Fuc(a1-2)[GalNAc(a1-3)]Gal(b1-3)GlcNAc(b1-2)Man(a1-6)]Man(b1-4)GlcNAc(b1-4)[Fuc(a1-6)]GlcNAc
# Summary of the method: as §1
# [13] = target: Fuc(a1-2)[GalNAc(a1-3)]Gal(b1-4)GlcNAc(b1-3)Gal(b1-4)GlcNAc
# Summary of the method: as §1
# [14] = target: Fuc(a1-2)[GalNAc(a1-3)]Gal(b1-4)[Fuc(a1-3)]GlcNAc(b1-3)GalNAc
# Summary of the method: as §1
# [15] = target: Fuc(a1-3)[GalNAc(b1-4)]GlcNAc
# Summary of the method: as §1
# [16] = target: Gal(a1-3)Gal(b1-3)[Fuc(a1-4)]GlcNAc(b1-2)Man(a1-3)[Gal(a1-3)Gal(b1-3)[Fuc(a1-4)]GlcNAc(b1-2)Man(a1-6)]Man(b1-4)GlcNAc(b1-4)GlcNAc
# Summary of the method: as §1
# Gal(b1-3)Gal(b1-4)GlcNAc = target: Gal(b1-3)Gal(b1-4)GlcNAc
# Summary of the method: as §1
# Gal(b1-3)GalNAc = target: Gal(b1-3)GalNAc
# Summary of the method: as §1
# [17] = target: Gal(b1-3)GalNAc(a1-3)[Fuc(a1-2)]Gal(b1-4)Glc
# Summary of the method: as §1
# [18] = target: Gal(b1-3)GalNAc(a1-3)[Fuc(a1-2)]Gal(b1-4)GlcNAc
# Summary of the method: as §1
# Gal(b1-3)GalNAc(b1-3)Gal = target: Gal(b1-3)GalNAc(b1-3)Gal
# Summary of the method: as §1
# [19] = target: Gal(b1-3)GalNAc(b1-3)Gal(a1-4)Gal(b1-4)Glc
# Summary of the method: as §1
# [20] = target: Gal(b1-3)GalNAc(b1-4)Gal(b1-4)Glc
# Summary of the method: as §1
# [21] = target: Gal(b1-3)GalNAc(b1-4)[Neu5Ac(a2-3)]Gal(b1-4)Glc
# Summary of the method: as §1
# Gal(b1-3)GlcNAc = target: Gal(b1-3)GlcNAc
# Summary of the method: as §1
# [22] = target: Gal(b1-3)[Fuc(a1-4)]GlcNAc
# Summary of the method: as §1
# [23] = target: Gal(b1-3)[Neu5Ac(a2-6)]GalNAc
# Summary of the method: as §1
# [24] = target: Gal(b1-3)[Neu5Ac(b2-6)]GalNAc
# Summary of the method: as §1
# [25] = target: Gal(b1-4)GalNAc(b1-3)[Fuc(a1-2)]Gal(b1-4)GlcNAc
# Summary of the method: as §1
# [26] = target: Gal(b1-4)GlcNAc(b1-2)[Gal(b1-4)GlcNAc(b1-6)]Man(a1-6)[Gal(b1-4)GlcNAc(b1-2)Man(a1-3)]Man(b1-4)GlcNAc(b1-4)[Fuc(a1-6)]GlcNAc
# Summary of the method: as §1
# [27] = target: Gal(b1-4)GlcNAc(b1-3)Gal(b1-4)GlcNAc(b1-2)[Gal(b1-4)GlcNAc(b1-3)Gal(b1-4)GlcNAc(b1-6)]Man(a1-6)[Gal(b1-4)GlcNAc(b1-3)Gal(b1-4)GlcNAc(b1-2)Man(a1-3)]Man(b1-4)GlcNAc(b1-4)[Fuc(a1-6)]GlcNAc
# Summary of the method: as §1
# GalNAc(b1-3)GlcNAc = target: GalNAc(b1-3)GlcNAc
# Summary of the method: as §1
# GalNAc3S(b1-4)GlcNAc = target: GalNAc3S(b1-4)GlcNAc
# Summary of the method: as §1
# Glc(b1-4)Glc = target: Glc(b1-4)Glc
# Summary of the method: as §1
# [28] = target: GlcNAc(a1-3)Gal(b1-4)GlcNAc
# Summary of the method: as §1
# [29] = target: GlcNAc(b1-2)[GlcNAc(b1-4)]Man(a1-3)[GlcNAc(b1-4)][GlcNAc(b1-2)[GlcNAc(b1-6)]Man(a1-6)]Man(b1-4)GlcNAc(b1-4)[Fuc(a1-6)]GlcNAc
# Summary of the method: as §1
# [30] = target: GlcNAc(b1-3)Gal(b1-4)GlcNAc(b1-3)Gal(b1-4)GlcNAc(b1-2)Man(a1-3)[GlcNAc(b1-3)Gal(b1-4)GlcNAc(b1-3)Gal(b1-4)GlcNAc(b1-2)Man(a1-6)]Man(b1-4)GlcNAc(b1-4)[Fuc(a1-6)]GlcNAc
# Summary of the method: as §1
# [31] = target: GlcNAc(b1-3)[GlcNAc(b1-6)]GalNAc
# Summary of the method: as §1
# Kdn(a2-6)Gal(b1-4)GlcNAc = target: Kdn(a2-6)Gal(b1-4)GlcNAc
# Summary of the method: as §1
# [32] = target: Man(a1-2)Man(a1-3)[Man(a1-6)]Man(a1-6)[Man(a1-2)Man(a1-3)]Man(b1-4)GlcNAc(b1-4)GlcNAc
# Summary of the method: as §1
# [33] = target: Man(a1-3)[Man(a1-6)]Man(a1-6)[Man(a1-3)]Man(b1-4)GlcNAc(b1-4)GlcNAc
# Summary of the method: as §1
# [34] = target: Neu5Ac(a2-3)Gal(b1-3)GalNAc6S
# Summary of the method: as §1
# [35] = target: Neu5Ac(a2-3)Gal(b1-3)GlcNAc(b1-4)Gal(b1-4)Glc
# Summary of the method: as §1
# [36] = target: Neu5Ac(a2-3)Gal(b1-3)GlcNAc(b1-6)GalNAc
# Summary of the method: as §1
# Neu5Ac(a2-3)Gal(b1-4)Glc = target: Neu5Ac(a2-3)Gal(b1-4)Glc
# Summary of the method: as §1
# [37] = target: Neu5Ac(a2-3)Gal(b1-4)GlcNAc(b1-2)[Neu5Ac(a2-3)Gal(b1-4)GlcNAc(b1-4)]Man(a1-3)[GlcNAc(b1-4)][Neu5Ac(a2-3)Gal(b1-4)GlcNAc(b1-4)Man(a1-6)]Man(b1-4)GlcNAc(b1-4)GlcNAc
# Summary of the method: as §1
# [38] = target: Neu5Ac(a2-3)Gal(b1-4)GlcNAc(b1-3)Gal
# Summary of the method: as §1
# [39] = target: Neu5Ac(a2-3)Gal(b1-4)GlcNAc(b1-3)Gal(b1-4)GlcNAc(b1-3)Gal(b1-4)GlcNAc
# Summary of the method: as §1
# Neu5Ac(a2-3)GalNAc = target: Neu5Ac(a2-3)GalNAc
# Summary of the method: as §1
# [40] = target: Neu5Ac(a2-6)Gal(b1-4)GlcNAc(b1-2)Man(a1-3)[Gal(b1-4)GlcNAc(b1-2)Man(a1-6)]Man(b1-4)GlcNAc(b1-4)GlcNAc
# Summary of the method: as §1
# [41] = target: Neu5Ac(a2-6)GalNAc(b1-4)GlcNAc6S
# Summary of the method: as §1
# [42] = target: Neu5Ac(a2-8)Neu5Ac(a2-3)[Gal(b1-3)GalNAc(b1-4)]Gal(b1-4)Glc
# Summary of the method: as §1
# [43] = target: Neu5Ac(a2-8)Neu5Ac(a2-8)Neu5Ac
# Summary of the method: as §1
# Neu5Gc(a2-6)GalNAc = target: Neu5Gc(a2-6)GalNAc
# Summary of the method: as §1
binder,measurement,setting,value
B1,glycan array binding signal (z-score),[1],-0.314
same,glycan array binding signal (z-score),[2],0.01
same,glycan array binding signal (z-score),[3],-0.32
same,glycan array binding signal (z-score),[4],0.042
same,glycan array binding signal (z-score),[5],0.047
same,glycan array binding signal (z-score),[6],0.718
same,glycan array binding signal (z-score),[7],-0.262
same,glycan array binding signal (z-score),[8],0.004
same,glycan array binding signal (z-score),[9],-0.263
same,glycan array binding signal (z-score),[10],0.123
same,glycan array binding signal (z-score),[11],-0.201
same,glycan array binding signal (z-score),[12],-0.205
same,glycan array binding signal (z-score),[13],-0.246
same,glycan array binding signal (z-score),[14],2.94
same,glycan array binding signal (z-score),[15],0.843
same,glycan array binding signal (z-score),[16],-0.23
same,glycan array binding signal (z-score),Gal(b1-3)Gal(b1-4)GlcNAc,3.61
same,glycan array binding signal (z-score),Gal(b1-3)GalNAc,2.99
same,glycan array binding signal (z-score),[17],3.57
same,glycan array binding signal (z-score),[18],3.87
same,glycan array binding signal (z-score),Gal(b1-3)GalNAc(b1-3)Gal,8.62
same,glycan array binding signal (z-score),[19],3.07
same,glycan array binding signal (z-score),[20],17
same,glycan array binding signal (z-score),[21],2.86
same,glycan array binding signal (z-score),Gal(b1-3)GlcNAc,-0.202
same,glycan array binding signal (z-score),[22],-0.142
same,glycan array binding signal (z-score),[23],4.98
same,glycan array binding signal (z-score),[24],0.622
same,glycan array binding signal (z-score),[25],-0.192
same,glycan array binding signal (z-score),[26],-0.134
same,glycan array binding signal (z-score),[27],0.064
same,glycan array binding signal (z-score),GalNAc(b1-3)GlcNAc,-0.122
same,glycan array binding signal (z-score),GalNAc3S(b1-4)GlcNAc,-0.277
same,glycan array binding signal (z-score),Glc(b1-4)Glc,-0.201
same,glycan array binding signal (z-score),[28],-0.2
same,glycan array binding signal (z-score),[29],-0.314
same,glycan array binding signal (z-score),[30],0.201
same,glycan array binding signal (z-score),[31],-0.176
same,glycan array binding signal (z-score),Kdn(a2-6)Gal(b1-4)GlcNAc,-0.334
same,glycan array binding signal (z-score),[32],-0.175
same,glycan array binding signal (z-score),[33],-0.086
same,glycan array binding signal (z-score),[34],-0.264
same,glycan array binding signal (z-score),[35],0.022
same,glycan array binding signal (z-score),[36],-0.336
same,glycan array binding signal (z-score),Neu5Ac(a2-3)Gal(b1-4)Glc,-0.174
same,glycan array binding signal (z-score),[37],-0.312
same,glycan array binding signal (z-score),[38],-0.282
same,glycan array binding signal (z-score),[39],-0.435
same,glycan array binding signal (z-score),Neu5Ac(a2-3)GalNAc,-0.308
same,glycan array binding signal (z-score),[40],-0.331
same,glycan array binding signal (z-score),[41],-0.236
same,glycan array binding signal (z-score),[42],2.2
same,glycan array binding signal (z-score),[43],-0.342
same,glycan array binding signal (z-score),Neu5Gc(a2-6)GalNAc,-0.066
